The target in assay [1] is Myc proto-oncogene protein (Homo sapiens) (UniProt P01106). The experiment in a line: ATG_Myc_CIS: Attagene CIS-FACTORIAL HepG2 Assay for human Myelocytomatosis (Myc) Proto-Oncogene Transcription Factor (AID 2282990). The settings on record: HepG2, Attagene cis-reporter transcription factor activity; actives raise or lower the signal. In outline:
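DMSO-normalised, bidirectionally fitted reporter mRNA signal. HepG2 cells transfected with cis reporter constructs, treated 24 h; transcripts detected by RT-PCR, 6-FAM primer extension and CE.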

Assay [2] can be described thus: ATG_NRF2_ARE_CIS: Attagene CIS-FACTORIAL HepG2 Assay for human Nuclear Factor Erythroid 2 Related Factor 2 (NFR2) response to Antioxidant Response Elements (ARE) (AID 2282992).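 For AC50: reporter mRNA level measured by RT-PCR and capillary electrophoresis fluorescence.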 The settings on record: HepG2 Attagene ARE/NRF2 reporter, transcription factor activity; actives raise or lower the signal. The method in brief:
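Multiplexed reporter mRNA profiling in HepG2 after a 24 h chemical exposure. Curves fitted in both directions relative to DMSO negative control.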

Assay [3] in a line: ATG_Oct_MLP_CIS: Attagene CIS-FACTORIAL HepG2 Assay for human Octamer-Binding Transcription Factor (Oct) (AID 2282993). Particulars: HepG2 Attagene cis-factorial Oct reporter, mRNA; actives raise or lower the signal. In outline:
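HepG2 cells transiently transfected with cis-element-driven reporter transcription units (endogenous TF activity); 24 h compound exposure. Reporter mRNA quantified by RT-PCR, 6-FAM labelling, HpaI digestion and capillary electrophoresis; bidirectional fit versus DMSO baseline.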

In assay [4] the target is Cellular tumor antigen p53 (Homo sapiens) (UniProt P04637). The experiment in a line: ATG_p53_CIS: Attagene CIS-FACTORIAL HepG2 Assay for human p53 Transcription Factor (AID 2282994). Particulars: HepG2 p53 cis-element reporter, Attagene mRNA; actives raise or lower the signal. The method in brief: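 Multiplexed reporter mRNA assay in human HepG2 liver cells; cis-regulated units report endogenous factor activity. Values come from bidirectional curve fitting against DMSO negative control after 24 h treatment.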
Sequence of Cellular tumor antigen p53 (Homo sapiens) (P04637 whole entry, looked up): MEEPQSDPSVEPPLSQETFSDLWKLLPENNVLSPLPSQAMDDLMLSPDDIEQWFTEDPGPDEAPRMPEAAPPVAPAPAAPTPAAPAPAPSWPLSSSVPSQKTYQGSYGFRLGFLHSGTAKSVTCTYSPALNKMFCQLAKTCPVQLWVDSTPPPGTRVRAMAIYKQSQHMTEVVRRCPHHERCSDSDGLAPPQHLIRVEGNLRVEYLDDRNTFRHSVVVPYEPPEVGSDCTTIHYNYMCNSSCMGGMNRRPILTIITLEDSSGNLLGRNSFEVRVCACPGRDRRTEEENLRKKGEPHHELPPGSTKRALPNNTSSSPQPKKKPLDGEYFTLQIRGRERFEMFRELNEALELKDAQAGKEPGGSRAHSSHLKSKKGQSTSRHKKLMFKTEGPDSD

Assay [5] deals with human Peroxisome Proliferator-activated Receptor alpha (PPARa), PPARA (gene 5465) (UniProt Q07869). Briefly: ATG_PPARa_TRANS: Attagene TRANS-FACTORIAL HepG2 Assay for human Peroxisome Proliferator-activated Receptor alpha (PPARa) (AID 2283001; active = hit-call score of the fitted dose curve at least 0.9, where 1 is the maximum). In outline:
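Gain-of-signal endpoint: reporter mRNA induction relative to DMSO, detected by fluorescent RT-PCR and capillary electrophoresis. HepG2 cells transiently carried GAL4-UAS-driven reporter units plus NR-Gal4 fusion; exposure lasted 24 h.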

For assay [6], the target named is human Peroxisome Proliferator-activated Receptor delta (PPARd), PPARD (gene 5467) (UniProt Q03181). The experiment in a line: ATG_PPARd_TRANS: Attagene TRANS-FACTORIAL HepG2 Assay for human Peroxisome Proliferator-activated Receptor delta (PPARd) (AID 2283002; active = hit-call score of the fitted dose curve at least 0.9, where 1 is the maximum). The method in brief: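 Measured quantity: GAL4-UAS reporter transcript induction in HepG2 after 24 h chemical dosing, with NR-Gal4 chimeras supplied by transient transfection. Detection by RT-PCR and capillary electrophoresis; upward fit against DMSO.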
Sequence of human Peroxisome Proliferator-activated Receptor delta (PPARd), PPARD (gene 5467) (Q03181 whole entry, looked up, the tested form may be a part): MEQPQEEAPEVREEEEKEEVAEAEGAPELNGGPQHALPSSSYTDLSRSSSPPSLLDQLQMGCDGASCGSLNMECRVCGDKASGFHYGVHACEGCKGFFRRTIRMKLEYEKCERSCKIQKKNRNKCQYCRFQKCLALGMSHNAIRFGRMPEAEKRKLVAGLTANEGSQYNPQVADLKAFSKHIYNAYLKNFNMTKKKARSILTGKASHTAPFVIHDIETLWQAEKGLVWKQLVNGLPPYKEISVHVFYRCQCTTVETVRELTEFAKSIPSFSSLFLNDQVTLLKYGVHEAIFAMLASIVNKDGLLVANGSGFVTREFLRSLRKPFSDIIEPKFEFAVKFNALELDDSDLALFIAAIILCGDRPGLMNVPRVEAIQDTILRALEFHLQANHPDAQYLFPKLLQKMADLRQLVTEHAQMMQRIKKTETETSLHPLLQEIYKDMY

The target of assay [7] is Nuclear receptor subfamily 1 group I member 2 (Homo sapiens) (UniProt O75469). The experiment in a line: ATG_PXR_TRANS: Attagene TRANS-FACTORIAL HepG2 Assay for human Pregnane X Receptor (PXR) (AID 2283008; active = hit-call score of the fitted dose curve at least 0.9, where 1 is the maximum). In outline:
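Measures mRNA induction of a GAL4-UAS-driven reporter in human HepG2 cells transiently expressing PXR fused to Gal4, following 24 h treatment. DMSO served as negative control and baseline.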

In assay [8] the target is human Retinoic Acid Receptor beta (RARb), RARB (gene 5915) (UniProt P10826). Briefly: ATG_RARb_TRANS: Attagene TRANS-FACTORIAL HepG2 Assay for human Retinoic Acid Receptor beta (AID 2283004; active = hit-call score of the fitted dose curve at least 0.9, where 1 is the maximum). In outline:
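Transient transfection of HepG2 with multiple reporter units → chemical dosing, 24 h → total RNA isolation → RT with oligo(dT) → reporter-specific PCR, 6-FAM primer extension, HpaI digest → capillary electrophoresis. Positive direction vs DMSO control.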

For assay [9], the target named is Peroxisome proliferator-activated receptor gamma (Homo sapiens) (UniProt P37231). The experiment in a line: ATG_PPARg_TRANS: Attagene TRANS-FACTORIAL HepG2 Assay for human Peroxisome Proliferator-activated Receptor-gamma (PPARg) (AID 2283007; active = hit-call score of the fitted dose curve at least 0.9, where 1 is the maximum). In outline: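 Twenty-four hours after chemical dosing of transiently transfected HepG2 cells, isolated RNA was converted to cDNA, reporter sequences amplified and 6-FAM-labelled, then HpaI-digested and analysed by capillary electrophoresis. Signal increase against DMSO was fitted.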
Sequence of Peroxisome proliferator-activated receptor gamma (Homo sapiens) (P37231 whole entry, looked up): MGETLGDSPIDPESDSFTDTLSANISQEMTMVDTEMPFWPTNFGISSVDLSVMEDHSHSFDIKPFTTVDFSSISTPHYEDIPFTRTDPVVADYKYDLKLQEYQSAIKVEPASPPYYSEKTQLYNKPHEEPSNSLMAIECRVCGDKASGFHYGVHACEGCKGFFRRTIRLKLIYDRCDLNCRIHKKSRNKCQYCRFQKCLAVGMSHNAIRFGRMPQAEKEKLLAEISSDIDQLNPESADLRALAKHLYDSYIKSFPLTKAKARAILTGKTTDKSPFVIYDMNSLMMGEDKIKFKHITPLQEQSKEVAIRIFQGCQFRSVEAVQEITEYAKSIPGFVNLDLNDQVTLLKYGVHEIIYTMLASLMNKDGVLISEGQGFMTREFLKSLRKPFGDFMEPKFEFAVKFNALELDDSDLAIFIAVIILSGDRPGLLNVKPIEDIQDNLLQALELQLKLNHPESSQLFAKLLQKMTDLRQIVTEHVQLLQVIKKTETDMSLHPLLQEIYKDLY

For assay [10], the target named is human Retinoic Acid Receptor gamma (RARg), RARG (gene 5916) (UniProt P13631). The experiment in a line: ATG_RARg_TRANS: Attagene TRANS-FACTORIAL HepG2 Assay for human Retinoic Acid Receptor gamma (RARg) (AID 2283009; active = hit-call score of the fitted dose curve at least 0.9, where 1 is the maximum). The method in brief:
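Transient transfection of HepG2 with multi-reporter constructs, then 24 h chemical treatment. Total RNA isolated, reverse-transcribed, PCR-amplified, fluorescently labelled and resolved by capillary electrophoresis; activity scored as mRNA induction versus DMSO.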

Assay [11] has as its target human RAR-related Orphan Receptor gamma (RORg), RORC (gene 6097) (UniProt P51449). The experiment in a line: ATG_RORg_TRANS: Attagene TRANS-FACTORIAL HepG2 Assay for human RAR-related Orphan Receptor gamma (RORg) (AID 2283011; active = hit-call score of the fitted dose curve at least 0.9, where 1 is the maximum). The method in brief: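 First, HepG2 liver cells were transfected with GAL4-UAS-driven reporter constructs and the RORg-Gal4 fusion. Next, they were treated with chemical for 24 h. Finally, reporter mRNA was quantified by RT-PCR and capillary electrophoresis, with upward activity fitted against DMSO.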

Assay [12] is described as follows: BSK_3C_TissueFactor: BioMAP Diversity Plus: 3C Assay for Tissue Factor Biomarker Activity (AID 2282997). Particulars: BioMAP 3C HUVEC, tissue factor biomarker readout; actives raise or lower the signal. In outline:
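ELISA read-out of Tissue Factor levels on human umbilical vein endothelium collected 24 h after chemical dosing. Gain or loss of signal was fitted relative to DMSO.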

The nature of assay [13]: BSK_3C_uPAR: BioMAP Diversity Plus: 3C Assay for Urokinase-type plasminogen activator receptor (uPAR) Biomarker Activity (AID 2282998). The settings on record: BioMAP 3C HUVEC, uPAR biomarker ELISA; actives raise or lower the signal. The method in brief:
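Primary human umbilical vein endothelial cells, 3C system; surface uPAR measured by ELISA 24 h after dosing. Cytotoxicity via SRB total protein in parallel cultures; bidirectional fit against DMSO.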

The nature of assay [14]: BSK_3C_VCAM1: BioMAP Diversity Plus: 3C Assay for Vascular cell adhesion molecule 1 (VCAM1) Biomarker Activity (AID 2282999). The settings on record: BioMAP 3C HUVEC, VCAM1 ELISA, cytokine-stimulated; actives raise or lower the signal. In outline:
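Human umbilical vein endothelial cells were dosed with compound for 24 h, after which cell-surface VCAM-1 was quantified by ELISA. Bidirectional curve fitting used DMSO as negative control and activity baseline.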
(In an ELISA, binding on a coated surface is turned into a signal by an enzyme label.)

Assay [15] is described as follows: BSK_4H_Eotaxin3: BioMAP Diversity Plus: 4H Assay for Eotaxin 3 Biomarker Activity (AID 2283000).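 Note: CCL26 protein level quantified by ELISA in parallel with SRB cytotoxicity check.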 The settings on record: primary human endothelial cells (HUVEC); actives raise or lower the signal. In outline: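 Chemicals were added to human umbilical vein endothelium cultures, and Eotaxin-3 was quantified by ELISA at 24 h. Values were derived by bidirectional fitting with DMSO serving as negative control and activity baseline.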

Assay [16] deals with Retinoic acid receptor alpha (Homo sapiens) (UniProt P10276). The experiment in a line: ATG_RARa_TRANS: Attagene TRANS-FACTORIAL HepG2 Assay for human Retinoic Acid Receptor alpha (RARa) (AID 2283005; active = hit-call score of the fitted dose curve at least 0.9, where 1 is the maximum). In outline: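 HepG2 cells transiently transfected with multiple reporter units expressing chimeric RARα-GAL4 fusion, with GAL4-UAS-driven reporters. After 24 h compound exposure, reporter mRNA induction quantified by RT-PCR and capillary electrophoresis with fluorescent labeling; gain-of-signal fitted relative to DMSO control.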
Sequence of Retinoic acid receptor alpha (Homo sapiens) (P10276 whole entry, looked up, the tested form may be a part): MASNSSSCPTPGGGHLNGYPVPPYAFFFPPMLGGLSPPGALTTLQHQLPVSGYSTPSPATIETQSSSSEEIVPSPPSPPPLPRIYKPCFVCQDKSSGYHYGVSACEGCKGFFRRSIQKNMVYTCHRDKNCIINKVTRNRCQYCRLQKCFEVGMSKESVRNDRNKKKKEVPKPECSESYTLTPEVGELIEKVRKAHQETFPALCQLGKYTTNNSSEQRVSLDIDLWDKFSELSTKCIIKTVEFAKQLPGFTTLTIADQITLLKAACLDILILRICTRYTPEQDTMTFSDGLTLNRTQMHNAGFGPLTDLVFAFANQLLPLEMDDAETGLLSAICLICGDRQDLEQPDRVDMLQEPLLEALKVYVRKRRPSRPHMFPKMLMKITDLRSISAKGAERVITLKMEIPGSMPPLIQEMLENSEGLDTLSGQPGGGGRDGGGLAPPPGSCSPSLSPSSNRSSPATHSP

A short description of assay [17]: BSK_3C_Proliferation: Cell Proliferation Assessment in the BioMAP Diversity Plus: 3C Assay (AID 2283006). Particulars: primary human endothelial cells (HUVEC). The method in brief: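 Read-out is total protein by SRB absorbance at 560 nm, taken as a proxy for relative cell number. Primary human umbilical vein endothelium cultured below confluence was dosed for 48 h, TCA-fixed and SRB-stained; curves were fitted bidirectionally versus DMSO.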

Assay [18] addresses human RAR-related Orphan Receptor beta (RORb), RORB (gene 6096) (UniProt Q92753). The experiment in a line: ATG_RORb_TRANS: Attagene TRANS-FACTORIAL HepG2 Assay for human RAR-related Orphan Receptor beta (RORb) (AID 2283010; active = hit-call score of the fitted dose curve at least 0.9, where 1 is the maximum). The method in brief: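 Readout is reporter-gene mRNA induction, detected as fluorescence after RT-PCR and capillary electrophoresis, fitted for gain of signal against DMSO controls. Transiently transfected HepG2 liver cells carrying GAL4-UAS reporter constructs were treated for 24 hours.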

Records with an inconclusive call do not appear. The source made the active and inactive calls. Rule for the calls, unless noted: active = hit-call score of the fitted dose curve at least 0.9, where 1 is the maximum; inactive = score below 0.9.

What is called AC50 is the midpoint of the concentration-response curve, whichever way the signal moves.

Sequence of human Peroxisome Proliferator-activated Receptor alpha (PPARa), PPARA (gene 5465) (Q07869 whole entry, looked up, the tested form may be a part): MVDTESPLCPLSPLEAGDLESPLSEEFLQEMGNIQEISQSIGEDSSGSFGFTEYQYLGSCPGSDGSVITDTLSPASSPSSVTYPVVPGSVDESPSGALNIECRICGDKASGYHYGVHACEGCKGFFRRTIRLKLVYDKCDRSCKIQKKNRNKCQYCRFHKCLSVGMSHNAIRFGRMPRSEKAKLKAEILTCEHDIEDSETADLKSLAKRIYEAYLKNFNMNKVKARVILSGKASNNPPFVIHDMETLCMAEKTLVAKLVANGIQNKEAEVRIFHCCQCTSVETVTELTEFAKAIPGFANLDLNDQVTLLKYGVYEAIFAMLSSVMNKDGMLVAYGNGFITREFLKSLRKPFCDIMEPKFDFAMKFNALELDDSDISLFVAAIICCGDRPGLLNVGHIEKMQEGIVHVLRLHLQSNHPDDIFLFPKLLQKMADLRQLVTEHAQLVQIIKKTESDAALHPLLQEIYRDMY
Sequence of human Retinoic Acid Receptor gamma (RARg), RARG (gene 5916) (P13631 whole entry, looked up): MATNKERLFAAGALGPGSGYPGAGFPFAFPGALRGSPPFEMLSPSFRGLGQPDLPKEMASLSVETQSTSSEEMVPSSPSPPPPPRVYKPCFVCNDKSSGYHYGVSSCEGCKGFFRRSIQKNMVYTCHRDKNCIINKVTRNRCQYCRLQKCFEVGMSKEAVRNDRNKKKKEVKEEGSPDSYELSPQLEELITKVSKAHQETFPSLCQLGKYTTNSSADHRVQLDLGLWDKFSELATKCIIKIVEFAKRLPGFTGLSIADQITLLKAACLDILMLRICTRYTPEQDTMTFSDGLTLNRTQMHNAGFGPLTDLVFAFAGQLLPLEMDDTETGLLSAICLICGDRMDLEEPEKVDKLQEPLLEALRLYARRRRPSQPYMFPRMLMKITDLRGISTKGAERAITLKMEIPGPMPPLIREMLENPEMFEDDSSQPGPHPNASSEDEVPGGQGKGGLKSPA
Sequence of human Retinoic Acid Receptor beta (RARb), RARB (gene 5915) (P10826 whole entry, looked up): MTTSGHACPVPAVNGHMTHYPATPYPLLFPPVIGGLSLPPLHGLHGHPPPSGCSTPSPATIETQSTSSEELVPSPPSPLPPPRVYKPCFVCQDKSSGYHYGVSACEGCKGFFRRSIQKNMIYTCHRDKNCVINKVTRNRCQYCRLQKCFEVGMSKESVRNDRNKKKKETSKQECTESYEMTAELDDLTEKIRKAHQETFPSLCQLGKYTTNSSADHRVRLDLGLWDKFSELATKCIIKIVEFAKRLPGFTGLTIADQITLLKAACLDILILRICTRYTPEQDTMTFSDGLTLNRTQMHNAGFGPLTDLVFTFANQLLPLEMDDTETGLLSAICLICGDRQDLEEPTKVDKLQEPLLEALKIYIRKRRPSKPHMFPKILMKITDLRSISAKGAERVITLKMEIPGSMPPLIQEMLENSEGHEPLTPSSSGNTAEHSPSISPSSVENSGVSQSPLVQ
Sequence of Myc proto-oncogene protein (Homo sapiens) (P01106 whole entry, looked up): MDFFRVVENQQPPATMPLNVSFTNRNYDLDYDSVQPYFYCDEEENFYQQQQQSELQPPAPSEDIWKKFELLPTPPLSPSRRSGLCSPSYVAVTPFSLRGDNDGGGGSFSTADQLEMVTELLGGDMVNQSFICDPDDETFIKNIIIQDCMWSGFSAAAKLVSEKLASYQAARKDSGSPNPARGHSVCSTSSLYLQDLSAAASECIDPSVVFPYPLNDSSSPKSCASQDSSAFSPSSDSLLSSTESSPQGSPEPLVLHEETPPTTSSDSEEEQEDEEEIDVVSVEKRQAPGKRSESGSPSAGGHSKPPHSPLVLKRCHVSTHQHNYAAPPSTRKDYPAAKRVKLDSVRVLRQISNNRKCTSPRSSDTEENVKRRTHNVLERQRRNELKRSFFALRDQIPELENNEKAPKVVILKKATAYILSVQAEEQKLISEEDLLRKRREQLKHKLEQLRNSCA
Sequence of human RAR-related Orphan Receptor gamma (RORg), RORC (gene 6097) (P51449 whole entry, looked up, the tested form may be a part): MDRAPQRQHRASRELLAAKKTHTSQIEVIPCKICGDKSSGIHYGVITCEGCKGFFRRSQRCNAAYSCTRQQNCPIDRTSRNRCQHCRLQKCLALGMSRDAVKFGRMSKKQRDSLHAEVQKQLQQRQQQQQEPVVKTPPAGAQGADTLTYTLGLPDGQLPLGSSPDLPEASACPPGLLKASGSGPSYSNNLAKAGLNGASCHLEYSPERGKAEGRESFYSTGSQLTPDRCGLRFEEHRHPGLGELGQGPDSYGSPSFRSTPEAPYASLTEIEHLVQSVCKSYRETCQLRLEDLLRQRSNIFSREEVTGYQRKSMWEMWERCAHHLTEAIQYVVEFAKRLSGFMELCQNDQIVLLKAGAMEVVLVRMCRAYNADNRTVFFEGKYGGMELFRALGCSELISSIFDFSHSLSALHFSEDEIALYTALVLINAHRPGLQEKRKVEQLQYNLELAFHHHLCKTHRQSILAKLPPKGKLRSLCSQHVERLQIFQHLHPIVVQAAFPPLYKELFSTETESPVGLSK
Sequence of Nuclear receptor subfamily 1 group I member 2 (Homo sapiens) (O75469 whole entry, looked up, the tested form may be a part): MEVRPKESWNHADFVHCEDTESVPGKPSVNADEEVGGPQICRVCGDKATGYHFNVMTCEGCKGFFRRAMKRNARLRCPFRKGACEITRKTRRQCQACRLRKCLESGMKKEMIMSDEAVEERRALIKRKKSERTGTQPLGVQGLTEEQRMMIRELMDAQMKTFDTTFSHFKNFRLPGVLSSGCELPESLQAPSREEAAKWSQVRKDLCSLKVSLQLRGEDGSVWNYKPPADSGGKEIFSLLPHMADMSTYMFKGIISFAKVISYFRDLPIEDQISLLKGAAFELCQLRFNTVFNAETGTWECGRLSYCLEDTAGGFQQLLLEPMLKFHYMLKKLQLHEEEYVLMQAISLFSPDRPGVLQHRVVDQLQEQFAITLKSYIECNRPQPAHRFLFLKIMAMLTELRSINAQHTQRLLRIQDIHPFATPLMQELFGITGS

`CCC(C)S` (stereo unspecified): the call in [1], in assay [2], in assay [3], in [4], in [5] and in assay [6] was inactive. For the same compound, the result in assay [7] was inactive.
In the case of `Nc1ccc(N)c2c1C(=O)c1ccccc1C2=O`, the call in assay [1], in [4], in [5], in assay [6], in [8] and in assay [7] was inactive. In addition, in [10], the compound was called inactive. Also, the AC50 in assay [2] was 5.63 µM (active); in [3], 3.47 µM (active); in [9], 11.3 µM (active).
For `CCN(CCN)c1cccc(C)c1`, the result in assay [1], in [2], in assay [3], in assay [4], in [5] and in assay [8] was inactive. The compound was classed as inactive in [9], in [10] and in assay [11].
Regarding `CS(=O)(=O)OCCCCOS(C)(=O)=O`, the outcome in assay [1], in [2], in [3], in [4], in [12] and in [13] was inactive. Further, the outcome in [14], in [15], in [6], in assay [16], in [17] and in assay [9] was inactive. In [11], the call was inactive.
`CCCC(C)C(O)CC` (stereo unspecified): the compound was called inactive in [1], in assay [2], in [3], in assay [4], in assay [5] and in assay [8]. Moreover, the call in assay [16], in assay [9] and in [10] was inactive.
For the compound `Cc1ncc([N+](=O)[O-])n1CCO`, the call in assay [1], in assay [2], in assay [3], in assay [4], in assay [5] and in assay [6] was inactive. In addition, the compound was called inactive in [8], in assay [7], in assay [18] and in assay [11].
Regarding `C=C(C)C(=O)OCCOCCOCCOCCOC(=O)C(=C)C`, the compound was called inactive in assay [1], in assay [3], in [4], in assay [12], in assay [13] and in [14]. Moreover, the result in assay [15], in assay [5], in [6], in assay [17], in assay [7] and in [11] was inactive. The AC50 in [2] was 69.7 µM (active).
Regarding `C=C(CC(=O)O)C(=O)O`, the call in assay [1], in [2], in [3], in [4], in [5] and in [16] was inactive. The result in assay [9], in assay [7], in assay [10] and in assay [18] was inactive.

Source of the values: PubChem BioAssay (EPA / NIEHS).
